In PubChem BioAssay (Tox21):
Records with an inconclusive call do not appear. Activity calls are given as the source filed them. Unless noted, calls follow the shape of the dose curve; as a rule, active = well fitted curve in the direction sought with a large enough effect in the repeat runs; inconclusive = weak or mixed curves; inactive = no such curve, though single readings can be large; an effect the other way counts as inactive or inconclusive.

Legend:
[1] = qHTS RealTime-Glo MT Cell Viability Assay in HEK293 cells - 24 hour (AID 1224886); also: top concentration of the series differs between compounds; nearly all actives have a fitted effect of over 50% in size
In short: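 HEK293 cells were seeded at 600 cells/well together with NanoLuc luciferase and cell-permeant prosubstrate, preincubated 5 h at 37 C/5% CO2, then given compound in DMSO by pintool. Luminescence from viable-cell prosubstrate reduction was read repeatedly over 40 h.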

[2] = qHTS RealTime-Glo MT Cell Viability Assay in HEK293 cells - 8 hour (AID 1224887); also: top concentration of the series differs between compounds; nearly all actives have a fitted effect of over 50% in size
In short: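 Real-time viability in HEK293: signal arises when living cells convert a prosubstrate for NanoLuc in the medium, so luminescence tracks viable cell number. Compound (23 nL, DMSO) added 5 h post-seeding; kinetic reads at 0–40 h, 37 C.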

[3] = qHTS RealTime-Glo MT Cell Viability Assay in HepG2 cells - 0 hour (AID 1224889); also: nearly all actives have a fitted effect of over 50% in size
In short: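 HepG2 cells were seeded at 600 cells/well together with NanoLuc luciferase and a cell-permeant prosubstrate, preincubated 5 h at 37 C/5% CO2, then pin-dosed with compounds in DMSO. Nonlytic luminescence from viable cells was read at each time point.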

[4] = A CellTox Green Cytotoxicity Assay to monitor cytotoxicity in HepG2 cells - 8 hour (AID 1224890); also: nearly all actives have a fitted effect of over 45% in size
In short: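 Cells and non-lytic dye reagent are dispensed together (600 HepG2 cells/well) and incubated 5 h before DMSO compound transfer. Kinetic fluorescence is then recorded in the same wells during 40 h at 37 C.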

[5] = qHTS assay to identify small molecule antagonists of the androgen receptor (AR) signaling pathway using the MDA cell line in the presence of 0.5 nM R1881 - cell viability counter screen (AID 1259242); also: nearly all actives have a fitted effect of over 45% in size
In short: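 Steps: plate MDA-kb2 cells, rest 5 hr at 37C without CO2; pin in compounds in DMSO; add R1881 to 0.5 nM final; incubate 16 hr; add CellTiter-Fluor, 30 min; read fluorescence.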

[6] = target: Androgen receptor (Homo sapiens) (UniProt P10275); assay: qHTS assay to identify small molecule antagonists of the androgen receptor (AR) signaling pathway using the MDA cell line in the presence of 0.5 nM R1881 (AID 1259243); also: nearly all actives have a fitted effect of over 50% in size
In short: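 Stably transfected MDA-kb2 cells express luciferase from an MMTV promoter bearing both AR and GR response elements. Compounds plus 0.5 nM R1881 (final) were incubated 16 hr at 37C without CO2, then luminescence measured.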

[7] = qHTS assay to identify small molecule HDAC inhibitors (AID 1259364);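 also: wild-type HCT-116 cells with endogenous class I/II HDAC activity; top concentration of the series differs between compounds; nearly all actives have a fitted effect of over 45% in size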
In short: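 Cells (HCT-116, wild type) are seeded at 1,500 per well, incubated overnight, treated with compound in DMSO for 2 hr, then developed with HDAC-Glo I/II reagent for 30 min at room temperature.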

[8] = qHTS assay to identify small molecule HDAC inhibitors - cell viability counter screen (AID 1259365)
In short: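 Following a 2hr exposure of overnight-plated wild-type HCT-116 cells to DMSO-delivered compounds, CellTiter-Glo was added and luminescence recorded after 30min at room temperature.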

[9] = qHTS assay to identify small molecule antagonists of the sonic hedgehog signaling (Shh) pathway - cell viability counter screen (AID 1259367); also: nearly all actives have a fitted effect of over 55% in size
In short: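 Fluorescence read-out (CellTiter-Fluor, 1 hr at 37C) taken after 23 hr compound treatment of 3T3 Gli1-Luc cells stimulated with conditioned medium. Cells were seeded at 2,000 per well and pre-incubated 4 hr.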

[10] = qHTS assay to identify small molecule agonists of the sonic hedgehog signaling (Shh) pathway (AID 1259368; calls by dose curve;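 also: NIH/3T3-derived 3T3Gli1-Luc cells carrying a stable Gli1-driven firefly luciferase reporter; series mostly up to about 92 µM; nearly all actives have a fitted effect of over 15% in size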)
In short: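 Cells of a mouse NIH/3T3 clone stably expressing luciferase under the Gli1 transcriptional response element are exposed to test chemicals for 24 hr at 37 C. Pathway activation is detected as a rise in luminescence.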

[11] = qHTS assay to identify small molecule antagonists of the sonic hedgehog signaling (Shh) pathway (AID 1259369; calls by dose curve; also: nearly all actives have a fitted effect of over 45% in size)
In short: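 Cells are plated and held 4hr at 37 C, compounds (DMSO) are pinned in, conditioned medium is added to stimulate the pathway, and after 24hr luciferase reagent is added for 30min before luminescence is read.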

[12] = target: Estrogen receptor beta (Homo sapiens) (UniProt Q92731); assay: qHTS assay to identify small molecule agonists of the estrogen receptor beta (ER-beta) signaling pathway (AID 1259377; active = well fitted activation curve with a large enough effect in the signal ratio in the repeat runs, not every such curve was filed as active; the % refers to the signal ratio)
In short: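 In HEK293T cells bearing a UAS-beta-lactamase reporter under ER-beta control, DMSO-delivered compounds were incubated for 16 hr at 37C. Activity was detected as fluorescence 2 hours after LiveBLAzer B/G FRET substrate addition.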

[13] = target: Estrogen receptor beta (Homo sapiens) (UniProt Q92731); assay: qHTS assay to identify small molecule antagonists of the estrogen receptor beta (ER-beta) signaling pathway (AID 1259378; active = well fitted inhibition curve with a large enough effect in the signal ratio in the repeat runs, not every such curve was filed as active; the % refers to the signal ratio)
In short: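 ER-beta-UAS-bla HEK293T cells in 2% charcoal-stripped FBS medium treated with compound plus 1nM final 17-beta-estradiol for 16 hr at 37C. Beta-lactamase reporter read by FRET substrate fluorescence after 2 hours at room temperature.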

[14] = qHTS assay to identify small molecule agonists of the androgen receptor (AR) signaling pathway in the presence of an antagonist - cell viability counter screen (AID 1259379); also: nearly all actives have a fitted effect of over 25% in size; also: potency is read from the fitted curve at half-maximal effect;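 as to activity change, negative = cytotoxicity: MDA-kb2 human breast cancer cells carrying an MMTV luciferase reporter; series mostly up to about 92 µM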
In short: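 Cytotoxicity is assessed by CellTiter-Fluor in MDA-kb2 cells carrying an MMTV-driven luciferase reporter. Cells receive 3.0uM nilutamide plus compounds at 15 concentrations and incubate 16 hr at 37C without CO2 before fluorescence reading.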

[15] = qHTS assay to identify small molecule agonists of the estrogen receptor beta (ER-beta) signaling pathway - cell viability counter screen (AID 1259380); also: nearly all actives have a fitted effect of over 30% in size
In short: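 Cytotoxicity is measured in parallel with the reporter screen: after 16 hr compound exposure at 37C and a 2 hr LiveBLAzer step, CellTiter-Glo is added to the same ER-beta-UAS-bla HEK293T wells and luminescence read after 30 min.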

[16] = qHTS assay to identify small molecule antagonists of the estrogen receptor alpha (ER-alpha) signaling pathway using the BG1 cell line in the presence of 0.1 nM 17-beta-estradiol - cell viability counter screen (AID 1259241); also: nearly all actives have a fitted effect of over 40% in size
In short: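 Measures cytotoxicity alongside the ER-alpha antagonist readout: VM7Luc4E2 cells, charcoal-stripped serum, 0.1 nM 17beta-estradiol final, 22 hr compound incubation at 37C, CellTiter-Fluor fluorescence.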

[17] = target: Estrogen receptor (Homo sapiens) (UniProt P03372); assay: qHTS assay to identify small molecule antagonists of the estrogen receptor alpha (ER-alpha) signaling pathway using the BG1 cell line in the presence of 0.1 nM 17-beta-estradiol (AID 1259244); also: nearly all actives have a fitted effect of over 50% in size
In short: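 Antagonist mode: compounds in DMSO are pinned onto VM7Luc4E2 reporter cells, 0.1 nM final 17beta-estradiol is added, and after 22 h at 37C luciferase luminescence is measured with ONE-Glo.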

[18] = qHTS assay to identify small molecule agonists of the sonic hedgehog signaling (Shh) pathway - cell viability counter screen (AID 1259366); also: nearly all actives have a fitted effect of over 50% in size
In short: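 After a 4hr attachment at 37C, NIH/3T3 cells bearing an integrated Gli1-driven luciferase reporter were dosed with compounds. Treatment lasted 24hr, with the final hour including CellTiter-Fluor for a fluorescence viability measurement.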

[19] = A CellTox Green Cytotoxicity Assay to monitor cytotoxicity in HEK293 cells - 16 hour (AID 1224888); also: nearly all actives have a fitted effect of over 35% in size
In short: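 Cells (HEK293, 600/well) and dye reagent are dispensed together. After 5 h at 37 C, 23 nL compound is pinned in. Plates stay at 37 C for 40 h with fluorescence read at 0h, 8h, 16h, 24h, 32h and 40h.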
% is scaled to controls: 0 for no effect and ±100 for the full control effect.

Sequence of Estrogen receptor (Homo sapiens) (P03372 whole entry, looked up): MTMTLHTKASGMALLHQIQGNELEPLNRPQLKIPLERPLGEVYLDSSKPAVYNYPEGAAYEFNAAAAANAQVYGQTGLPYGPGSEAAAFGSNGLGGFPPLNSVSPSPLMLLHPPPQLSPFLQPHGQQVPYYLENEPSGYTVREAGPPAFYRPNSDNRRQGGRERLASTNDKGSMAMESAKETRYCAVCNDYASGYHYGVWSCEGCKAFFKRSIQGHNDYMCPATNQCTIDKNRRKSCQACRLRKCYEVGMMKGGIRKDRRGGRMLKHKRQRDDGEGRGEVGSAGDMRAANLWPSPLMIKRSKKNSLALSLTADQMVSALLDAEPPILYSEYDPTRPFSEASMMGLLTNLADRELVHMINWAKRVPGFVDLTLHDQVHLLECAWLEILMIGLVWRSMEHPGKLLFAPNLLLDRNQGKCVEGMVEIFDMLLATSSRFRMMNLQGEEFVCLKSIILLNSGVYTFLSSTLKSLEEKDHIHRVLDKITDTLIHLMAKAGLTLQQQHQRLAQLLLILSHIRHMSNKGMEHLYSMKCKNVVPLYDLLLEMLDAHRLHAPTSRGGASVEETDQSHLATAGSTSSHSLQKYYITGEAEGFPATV
Sequence of Estrogen receptor beta (Homo sapiens) (Q92731 whole entry, looked up): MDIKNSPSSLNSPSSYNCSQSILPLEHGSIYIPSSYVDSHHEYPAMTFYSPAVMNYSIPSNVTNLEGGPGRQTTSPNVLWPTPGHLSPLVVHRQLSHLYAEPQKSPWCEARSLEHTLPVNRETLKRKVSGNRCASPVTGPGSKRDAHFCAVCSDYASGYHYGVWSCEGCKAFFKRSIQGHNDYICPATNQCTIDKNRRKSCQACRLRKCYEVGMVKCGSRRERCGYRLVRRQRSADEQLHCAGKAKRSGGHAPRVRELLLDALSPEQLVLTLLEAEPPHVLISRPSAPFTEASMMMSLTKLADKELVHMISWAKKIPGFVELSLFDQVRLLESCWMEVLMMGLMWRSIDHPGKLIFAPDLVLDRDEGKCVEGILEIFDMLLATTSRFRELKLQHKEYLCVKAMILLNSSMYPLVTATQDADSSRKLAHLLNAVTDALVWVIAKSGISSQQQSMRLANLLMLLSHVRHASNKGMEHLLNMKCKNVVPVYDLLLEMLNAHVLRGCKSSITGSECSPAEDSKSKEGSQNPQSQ
Sequence of Androgen receptor (Homo sapiens) (P10275 whole entry, looked up): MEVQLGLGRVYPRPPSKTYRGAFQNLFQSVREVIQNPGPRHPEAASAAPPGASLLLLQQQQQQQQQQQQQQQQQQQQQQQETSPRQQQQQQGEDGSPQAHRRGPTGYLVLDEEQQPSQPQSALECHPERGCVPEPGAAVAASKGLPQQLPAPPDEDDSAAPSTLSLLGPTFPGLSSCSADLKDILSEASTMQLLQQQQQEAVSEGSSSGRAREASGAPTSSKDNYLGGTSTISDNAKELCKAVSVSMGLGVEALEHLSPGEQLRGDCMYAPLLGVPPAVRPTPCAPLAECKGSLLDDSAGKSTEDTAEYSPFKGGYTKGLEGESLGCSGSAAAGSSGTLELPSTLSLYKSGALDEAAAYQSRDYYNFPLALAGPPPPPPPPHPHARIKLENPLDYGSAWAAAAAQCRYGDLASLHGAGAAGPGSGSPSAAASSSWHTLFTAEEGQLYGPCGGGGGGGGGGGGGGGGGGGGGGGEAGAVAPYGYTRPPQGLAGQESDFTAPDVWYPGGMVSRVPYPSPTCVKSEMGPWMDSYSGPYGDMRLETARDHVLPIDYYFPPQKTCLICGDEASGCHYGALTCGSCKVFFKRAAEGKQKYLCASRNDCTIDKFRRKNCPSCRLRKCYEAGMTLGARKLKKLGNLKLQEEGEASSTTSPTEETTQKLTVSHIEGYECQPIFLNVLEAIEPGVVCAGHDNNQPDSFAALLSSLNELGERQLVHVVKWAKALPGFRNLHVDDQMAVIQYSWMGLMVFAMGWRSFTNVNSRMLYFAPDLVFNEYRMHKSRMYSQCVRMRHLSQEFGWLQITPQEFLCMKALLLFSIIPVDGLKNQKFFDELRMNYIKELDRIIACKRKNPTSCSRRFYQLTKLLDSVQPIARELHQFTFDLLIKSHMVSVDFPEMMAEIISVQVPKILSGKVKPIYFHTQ

O=C(O)c1ccc(OCCN2CCCCC2)cc1
inactive: Potency [1] | Potency [2] | Potency [3] | Potency [4] | Potency [5] | outcome [6] | Potency [7] | outcome [8] | Potency [9] | outcome [10] | Potency [11] | Potency [12] | outcome [13] | Potency [14] | outcome [15]

Nc1cc(Cl)cc(S(=O)(=O)O)c1O
inactive: Potency [1] | Potency [2] | Potency [3] | Potency [4] | Potency [16] | Potency [5] | Potency [17] | Potency [7] | outcome [8] | Potency [18] | Potency [9] | outcome [10] | Potency [11] | Potency [14] | outcome [15]

C=CCOc1cc(Cl)ccc1C(=O)NCCN(CC)CC
inactive: Potency [1] | Potency [2] | Potency [3] | Potency [4] | Potency [16] | Potency [5] | Potency [7] | outcome [8] | Potency [9] | outcome [10] | Potency [12] | outcome [13] | Potency [14] | outcome [15]

O=C1OC(=O)c2ccccc21
inactive: Potency [1] | Potency [2] | Potency [3] | Potency [4] | Potency [5] | Potency [7] | outcome [8] | Potency [18] | Potency [9] | outcome [10] | Potency [11] | Potency [12] | outcome [13] | Potency [14] | outcome [15]

Nc1cc(S(=O)(=O)O)ccc1S(=O)(=O)O
inactive: Potency [1] | Potency [2] | Potency [3] | Potency [4] | Potency [16] | Potency [5] | Potency [7] | outcome [8] | Potency [18] | Potency [9] | Potency [11] | Potency [12] | outcome [13] | Potency [14] | outcome [15]

CC(C)CCC(=O)CCC(C)C
inactive: Potency [1] | Potency [2] | Potency [3] | Potency [4] | Potency [16] | Potency [5] | Potency [7] | outcome [8] | Potency [18] | Potency [9] | outcome [10] | Potency [12] | Potency [14] | outcome [15]

CC1=NN(c2ccc(S(=O)(=O)O)cc2)C(=O)C1N=Nc1ccccc1 (stereo not given)
active: Potency [14] 30.6 µM
inactive: Potency [2] | Potency [19] | Potency [3] | Potency [16] | Potency [17] | Potency [7] | outcome [8] | outcome [10] | Potency [11] | outcome [15]

CO[Si](CCCCl)(OC)OC
inactive: Potency [1] | Potency [19] | Potency [3] | Potency [4] | Potency [16] | Potency [5] | Potency [17] | Potency [7] | outcome [8] | Potency [18] | Potency [9] | outcome [10] | Potency [11] | Potency [12] | outcome [13] | Potency [14] | outcome [15]

O=CO
inactive: activity change, negative = cytotoxicity [1] 1.22% [at 6.97 µM] | activity change, negative = cytotoxicity [2] 8.18% [at 6.97 µM] | activity change, negative = cytotoxicity [3] -14.6% [at 6.97 µM] | cytotoxicity increase [4] -4.28% [at 6.97 µM] | activity change, negative = cytotoxicity [16] -0.2% [at 8.39 µM] | viability change, negative = cytotoxic [5] 2.31% [at 8.39 µM] | activity change, negative = inhibition [7] -0.333% [at 8.39 µM] | activity change, negative = cytotoxicity [8] -1.28% [at 8.39 µM] | viability change, negative = cytotoxic [18] 5.23% [at 8.39 µM] | viability change, negative = cytotoxic [9] 1.7% [at 8.39 µM] | activity change [10] -0.175% [at 8.39 µM] | activity change, negative = inhibition [11] 8.06% [at 8.39 µM] | activity change, negative = cytotoxicity [14] 0.727% [at 8.39 µM] | activity change, negative = cytotoxicity [15] 0.536% [at 8.39 µM]
